The whole screen tested about 360,000 compounds, of which about 130 (0.036%) were called active. Cut-off read from the data, not from the text of the source: active = potentiation above about 30%; inactive = the rest. Only a selection was taken, and actives are over-represented in it overall.
Target: D(1A) dopamine receptor (Homo sapiens) (UniProt P21728)
Test: Potentiators of Human D1 Dopamine Receptor: qHTS; note: 0% is about no effect
Details: HEK293 TREx D1 cells, calcium flux, dopamine EC20 potentiation; at 10 µM; hits give high values

D(1A) dopamine receptor (Homo sapiens), sequence (P21728 whole entry, looked up): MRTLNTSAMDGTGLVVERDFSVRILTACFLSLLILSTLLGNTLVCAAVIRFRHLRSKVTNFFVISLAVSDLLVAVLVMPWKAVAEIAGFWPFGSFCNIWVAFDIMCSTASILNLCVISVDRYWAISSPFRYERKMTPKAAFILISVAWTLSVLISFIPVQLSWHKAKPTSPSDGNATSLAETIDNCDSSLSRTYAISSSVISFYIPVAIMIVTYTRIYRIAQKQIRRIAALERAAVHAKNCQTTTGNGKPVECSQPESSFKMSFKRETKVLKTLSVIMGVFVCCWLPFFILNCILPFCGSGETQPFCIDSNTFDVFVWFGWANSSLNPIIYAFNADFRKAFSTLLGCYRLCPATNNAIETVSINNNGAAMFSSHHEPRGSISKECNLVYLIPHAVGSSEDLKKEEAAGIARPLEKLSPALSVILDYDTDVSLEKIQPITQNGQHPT

potentiation, inactive:
Nn1c(SCC(=O)NC2CCCC2)nnc1-c1ccccc1F -7.1%
CCOc1ccc(N2CC(C)Cn3c2nc2c3c(=O)n(Cc3c(F)cccc3Cl)c(=O)n2C)cc1 (stereo not given) 1.1%
COc1ccc(CCNS(=O)(=O)c2cc(-c3cc(C)no3)ccc2C)cc1OC -4.9%
CCc1cc2c(cc3c(=O)n(CC(=O)N4CCN(c5cc(Cl)ccc5C)CC4)ncn32)s1 -2.7%
Cc1onc(-c2ccc(F)cc2F)c1C(=O)Nc1cccc(C(F)(F)F)c1 0.65%
O=[S+]([O-])(c1ccc(OC(F)(F)F)cc1)N1CCN([S+](=O)([O-])c2ccc3c(c2)OCCO3)CC1 5.85%
Cc1nc2ccn(Cc3cccs3)c(=O)c2cc1C(=O)NCc1ccc(Cl)cc1 -6.65%
CCCCCn1c(=O)[nH]c2cc(C(=O)Nc3cc(C)cc(C)c3)ccc2c1=O 1.1%
Cc1nc(SCC(=O)N2CCN(c3ccccc3)CC2)[nH]c(=O)c1C 5.55%
O=S(=O)(c1ccc2nc(NCc3ccccc3Cl)ccc2c1)N1CCCCC1 -5.55%
O=C(CSc1nccn1Cc1ccc(Cl)cc1)NCc1ccccc1 0.3%
CCc1ccc(CN(Cc2ccco2)C(=O)c2ccccc2Cl)cc1 -2.55%
CCOc1ccc(N(Cc2ccccc2)C(=O)c2nc(S(C)(=O)=O)ncc2Cl)cc1 -0.05%
Cc1ccc(Cl)cc1N1CCN(C(=O)CN2C(=O)COc3ccc(S(=O)(=O)N4CCOCC4)cc32)CC1 4.75%
COc1ccc2[nH]c3c(c2c1)CCN(C(=O)CCC1CCCC1)C3c1ccc(F)cc1 (stereo not given) -2.5%
CCOc1ccccc1C(=O)NC1(C(F)(F)F)NC(=O)N(CCc2ccc(OC)c(OC)c2)C1=O (stereo not given) -3.95%
COC(=O)c1ccc(C2C(C(=O)Nc3ccccc3)=C(C)Nc3nc4ccccc4n32)cc1 (stereo not given) -1.75%
CCOc1cc(C2c3c(-c4ccc(Br)cc4)n[nH]c3C(=O)N2c2ccc(Cl)cc2)ccc1O (stereo not given) 1.25%
Cc1noc(C)c1-c1ccc2ncnc(NCc3ccc(F)c(F)c3)c2c1 -4.15%
CC1CCC2(CC1)N=C(c1ccccc1)C(=O)N2CC(=O)Nc1ccc(F)c(Cl)c1 (stereo not given) -3.15%
O=C(CSc1nc2nccnc2c(=O)n1CCc1c[nH]c2ccccc12)Nc1ccccc1F -3.65%
CN1CCOc2cc(S(=O)(=O)N3CCN(S(=O)(=O)c4c(F)cccc4F)CC3)cnc21 -1.8%
O=C(Nc1ccc(C(=O)OCc2cc(=O)n3nc(C4CC4)sc3n2)cc1)c1ccc(F)cc1 -0.15%
Cc1cccc2nc(-c3ccc(Cl)s3)c(Nc3ccc4c(c3)OCCO4)n12 1.7%
CCN(CC)S(=O)(=O)c1ccc2c(c1)nc(CN(C)C(=O)Nc1ccc(Cl)cc1)n2C 0.4%
Cc1csc2nc(COC(=O)c3ccccc3NC(=O)c3ccccc3Cl)cc(=O)n12 1.1%
CCCCC(CC)CNC(=O)C1CCN(S(=O)(=O)c2cccc3nsnc23)CC1 (stereo not given) 3.8%
CCS(=O)(=O)c1nc(S(=O)(=O)c2ccc(C)cc2)c(NCc2ccc(Cl)cc2)s1 -2.95%
CCOC(=O)c1c(NC(=O)/C=C/c2ccc(OC)cc2)sc2c1CCC(C)C2 (stereo not given) 0.15%
N#CN1CCC(NS(=O)(=O)c2cccc(F)c2)C1 (stereo not given) -6.75%
CCOc1ccc(OCC)c(NC(=O)c2c(C)nn(-c3ccccc3)c2-n2cccc2)c1 -0.5%
CCN(CCCNC(=O)Cn1ncc2c3ccccc3n(C)c2c1=O)Cc1ccccc1 -1.8%
CCOc1ccc(C2CC(=O)c3c([nH]c(C(=O)OCc4ccccc4)c3C)C2)cc1 (stereo not given) -3.65%
O=C1Cc2cc(S(=O)(=O)Nc3ccc(OC(F)(F)F)cc3)cc3c2N1CCC3 1.65%
Cc1ccc(NC(=O)C2CCN(S(=O)(=O)c3cc(-c4noc(C)n4)ccc3C)CC2)c(C)c1 -4.05%
O=C(c1cnn(-c2ccc(F)cc2)c1-n1cccc1)N1CCN(c2ccc(F)cc2)CC1 -1.95%
CCc1ccc(N2C(=O)CN(S(=O)(=O)CC)CC2(C)C(=O)NC2CCCCC2)cc1 (stereo not given) -0.1%
CC(C)CNc1ncnc2c1nnn2C 2.3%
O=C(CSc1n[nH]c(-c2ccccc2)n1)N1CCCCC1 2.7%
Cc1ccc(Cn2ncc3c4sc(C)cc4n(C)c3c2=O)c(C)c1 0.9%
CCC1=Nc2cc(C(=O)NCCCOC(C)C)ccc2Sc2ccc(C)cc21 3.75%
Cc1cc2c(cc1S(=O)(=O)CCC(=O)Nc1ccc(OC(F)(F)F)cc1)OCC(=O)N2 -3.35%
Cc1c(C(=O)Nc2cccc(Cl)c2)oc2ccc(S(=O)(=O)N3CCOCC3)cc12 -2.25%
CCc1ccc(NS(=O)(=O)c2ccc3[nH]cc(C(=O)NCCc4cccc(C)c4)c(=O)c3c2)cc1 2.6%
Cc1ccc(-n2ncc(C(=O)N(C)Cc3ccccc3)c2-n2cccc2)cc1 -0.5%
Cc1ccc(CN2COc3cc(C)c4c(oc(=O)c5ccccc54)c3C2)cc1 -0.2%
CCCCn1c(=O)c2oc3ccccc3c2n(CC(=O)Nc2ccccc2OC)c1=O 1.65%
Cc1cccc(C(=O)N2c3nc(-c4ccco4)nn3C3(CCCCC3)[C@@H]3CCCC[C@@H]32)c1 -0.1%
Cc1cc(F)ccc1NC1(c2ccccc2)C(=O)c2ccccc2C1=O -5.75%
Cc1ccccc1C(=O)Nc1nnc(S(=O)(=O)N(C)c2ccc(Cl)cc2)s1 -0.45%
COc1cccc(C(=O)Nc2ccc(-c3cc(C(F)(F)F)nn3-c3ccccc3)cc2)c1 -4.85%
CCOC(=O)c1c(C)n(S(=O)(=O)c2ccc(C)cc2C)c2ccc(NS(=O)(=O)c3ccc(C)cc3C)cc12 -1.05%
COc1ccc(CCNc2nc(-c3ccc(Cl)cc3)cc(C(F)(F)F)n2)cc1OC 0.65%
Cc1cc2c(s1)c1cnn(Cc3cc(F)c(Cl)cc3Cl)c(=O)c1n2C -0.95%
Cc1ccc(S(=O)(=O)N2CCC(C(=O)Nc3cc(C)ccc3C)CC2)cc1 -2.85%
Cc1ccc(CNC(=O)CCc2c(C)nc3c(c(C)nn3-c3ccccc3)c2C)cc1 -2.25%
COc1ccc(N2CCN(S(=O)(=O)CCNC(=O)C(c3ccccc3)c3ccccc3)CC2)cc1 -0.4%
COC(=O)c1c(NC(=O)C(C)Oc2ccc(Cl)c(C)c2)sc(C)c1C (stereo not given) 0.65%
COc1cccc(-c2nnc(SCC(=O)N3CCC(C)CC3)o2)c1 -1.7%
Cc1ccccc1CNC(=O)CCc1cn(Cc2ccccc2C)c2ccccc12 -5.7%
Cc1ccc(C)c(Cn2c(C(=O)O)c(CNCc3cccs3)c3ccccc32)c1 19.9%
COc1ccc(Cc2nc3ccc(C(=O)NCc4ccccc4C)cc3o2)cc1 -2.05%
O=C(Cc1ccc(Cl)cc1)NCC(c1cccs1)S(=O)(=O)c1ccc(Cl)cc1 (stereo not given) -0.5%
CC(=O)c1ccc(NC(=O)CSc2nc(-c3ccccc3F)nc3c2c(=O)n(C)c(=O)n3C)cc1 -0.45%
CCSc1nnc(NC(=O)c2cc(=O)c3cc(C)c(C)cc3o2)s1 0.15%
COC(=O)c1ccccc1NC(=O)c1ccc(C#N)cc1 3.5%
O=C(Cn1c(=O)n(Cc2cccs2)c(=O)c2cccnc21)Nc1ccc(F)cc1 -2.6%
COc1ccc(-c2cccc(NS(=O)(=O)c3cc(C)c(OC)c(C)c3C)c2)nn1 -2.1%
Cc1ccc(SCC(=O)Nc2ccc3oc(-c4ccccc4C)nc3c2)cc1 -0.2%

potentiation, active:
COc1cc(OC)cc(C(=O)N[C@H](C(=O)OCC(=O)NC(C)c2ccccc2)C(C)C)c1 (stereo not given in full) 36.6%

Source: PubChem BioAssay AID504651 (National Center for Advancing Translational Sciences (NCATS), 2011)
